High-throughput results deposited in PubChem BioAssay by National Center for Advancing Translational Sciences (NCATS).
Hits are enriched below; roughly 12% of the tested compounds scored in any of these assays.
Sm TGR inh: S. mansoni TGR enzyme inhibition; Q962Y6; purified TGR, DTNB reduction, TNB absorbance 405 nm; Potency, µM (highest dose often 114 µM), hits mostly inhibitors; hit rate 3% among 360,000; active = well fitted inhibition curve with a large enough effect; inconclusive = small, poorly fitted or top-dose-only effect; inactive = no such curve, though single readings can be large or run the other way; note: nearly all actives have a fitted effect of over 60% in size
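First, TGR (20 nM dispensed) and NADPH were mixed with compound. Second, a 15 min room-temperature incubation followed. Third, further NADPH and then DTNB were added to start the reaction. Finally, TNB absorbance was monitored kinetically.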
Cycloheximide cs: counter-screen hit for Shiga toxin inhibitors, cycloheximide; hit rate 12% among 300,000; max response, %; AID 2314; cell reporter, cycloheximide protein synthesis inhibition counterscreen; in the data active = max response mostly above about 13%, no sharp cut-off; inactive = mostly below about 14%; note: read at 38.3 µM for the half of the compounds with a filed dose
FMDV inh: foot and mouth disease virus antiviral activity. FMDV antiviral cell-based qHTS. Potency, µM (series often up to 57.9 µM), usual class: inhibitors. hit rate 1.2% among 410,000. AID 1159524; calls by dose curve; tested in HEK293T cells; note: read-out not given here; nearly all actives have a fitted effect of over 45% in size
Shiga inhibitor: Shiga toxin inhibition; AID 2315; hit rate 9.2% among 290,000; Vero cells, Shiga toxin protein synthesis inhibition reporter; inhibition, % at 38.7 µM; in the data active = inhibition mostly above about 28%, no sharp cut-off; inactive = mostly below about 43%
Large screens that a line does not name were inactive.

Cc1ccc2c(c1)c(=O)c(S(=O)(=O)c1ccc(F)cc1)cn2CC(=O)Nc1ccc2c(c1)OCO2	none (no result: Cycloheximide cs, Shiga inhibitor)
CN(C)CCNc1ncnc2c1sc1nc(N3CCCC3)c3c(c12)CC(C)(C)OC3	FMDV inh inconclusive
COc1ccc(Cc2n[nH]c(=S)n2N)cc1OC	none (no result: Sm TGR inh)
COc1cccc(Cn2c(=O)c(-c3cccs3)nc3cnc(OCc4ccccc4)nc32)c1	none (no result: Sm TGR inh, Cycloheximide cs, Shiga inhibitor)
CCc1ccccc1NC(=O)c1ccc(Cn2nc(N3CCN(c4ccccc4)CC3)ccc2=O)o1	FMDV inh inconclusive (no result: Cycloheximide cs, Shiga inhibitor)
Cc1nnc(SCC(=O)N2CCCc3ccccc32)[nH]c1=O	Cycloheximide cs 23
COc1ccc2c(c1)CCc1c(C(=O)NCc3cccnc3)noc1-2	Sm TGR inh 28µM, Cycloheximide cs 12
O=C(Nn1cnc2ccccc2c1=O)c1ccccc1[N+](=O)[O-]	none
COc1ccc(NC(=O)c2c(C)nn(-c3ccccc3)c2Cl)cc1	Cycloheximide cs 15.7 (no result: Shiga inhibitor)
Cc1ccc(S(=O)(=O)N(Cc2ccc(Cl)cc2)c2ccccc2C(=O)NCc2ccco2)cc1	Cycloheximide cs 33, Shiga inhibitor 44
Cc1onc(-c2cccc(Cl)c2Cl)c1C(=O)O/N=C(\N)c1ccc([N+](=O)[O-])o1	Sm TGR inh inconclusive, Cycloheximide cs 9.1, FMDV inh inconclusive
CC(=O)c1ccc(Nc2cc(C)nc3ccccc23)cc1	Cycloheximide cs 18
CC(C)c1cc(-c2nc(-c3ccc(Cl)cc3)no2)n[nH]1	none (no result: Cycloheximide cs, Shiga inhibitor)
COc1ccc(C(C)=O)cc1COC(=O)CNC(=O)c1ccc(F)cc1	Sm TGR inh inconclusive
Cc1nn2c(=O)cc(CN(C)c3ccccc3)nc2s1	none (no result: Cycloheximide cs, Shiga inhibitor)
CC(C)(C)c1cc(CNC2CS(=O)(=O)C[C@@H]2O)cc(C(C)(C)C)c1O (stereo not given in full)	Sm TGR inh 1.58µM
CCOC(=O)c1ccc2c(c1)sc1nc(-c3ccc(OCC)cc3)cn12	none (no result: Cycloheximide cs, Shiga inhibitor)
O=C1CSC2(C(=O)N(Cc3ccccc3F)c3ccccc32)N1c1cccc(C(F)(F)F)c1 (stereo not given)	FMDV inh inconclusive (no result: Cycloheximide cs, Shiga inhibitor)
COC(=O)c1ccc(CSc2nnc(C)s2)cc1	Cycloheximide cs 38, Shiga inhibitor 67
c1ccc2[nH]c(CSc3nc4ccccc4o3)nc2c1	Cycloheximide cs 42, Shiga inhibitor 137 (no result: FMDV inh)
C/C(N)=C(/C#N)C(=O)COC(=O)c1cccc2ccccc12	Cycloheximide cs 37, Shiga inhibitor 95
O=C(/C=C/c1ccccc1)Nc1ccc(Br)cn1	Cycloheximide cs 31.0, Shiga inhibitor active
Cn1c(-c2ccccn2)[n+](C)c2ccccc21	none
CN(C)S(=O)(=O)c1ccc(NC(=S)NC(=O)c2cccs2)cc1	Sm TGR inh inconclusive, Cycloheximide cs 11
O=C(Nc1ccccn1)c1ccc(C(=O)Nc2ccccn2)cc1	none
CCOC(=O)c1c(NC(=O)C(C)Sc2cn(CCNC(=O)c3c(F)cccc3F)c3ccccc23)sc2c1CCC2 (stereo not given)	none (no result: Cycloheximide cs, Shiga inhibitor)
COc1ccc(C(=O)/C=C/Nc2ccc([N+](=O)[O-])cc2)cc1	Cycloheximide cs 85, Shiga inhibitor 114
O=C(Nc1ccc2c(c1)OCCO2)c1cccc(S(=O)(=O)N2CCCCC2)c1	Cycloheximide cs 20, Shiga inhibitor 84
COc1ccc(-n2cc(C(=O)NC(C)c3ccccc3)c3ccccc3c2=O)cc1 (stereo not given)	none (no result: Cycloheximide cs, Shiga inhibitor)
CC(=O)Nc1ccccc1-c1nc(CNC(=O)c2ccc(C)cc2)c(C)o1	none (no result: Sm TGR inh, Cycloheximide cs, Shiga inhibitor)
Cc1cccc(C)c1NC(=O)c1cccc(COc2cc(Cl)ccc2Cl)c1	Cycloheximide cs 28.7, Shiga inhibitor 62.1
O=C(Nc1ccc2ccccc2c1)c1ccccc1[N+](=O)[O-]	none (no result: Sm TGR inh, Cycloheximide cs, Shiga inhibitor)
CC(=O)NC(=S)Nc1ccc(NC(=S)NC(=O)/C=C/c2ccco2)cc1	Sm TGR inh 17.8µM
CCC1(CC)Nc2ccccc2C(=O)N1c1ccc(OC)cc1	Cycloheximide cs 33, Shiga inhibitor 36
O=C(COc1ccccc1Cl)Nc1ccc2c(c1)OCCO2	Cycloheximide cs 45, Shiga inhibitor 87
CN1CCN(NC(=O)Nc2ccc(Br)cc2Cl)CC1	Cycloheximide cs 16
O=C(Nc1ccccc1C(=O)NCCc1ccccc1)c1cnccn1	Cycloheximide cs 19
COc1ccc(CCNC(=O)CCCn2c(=O)c3ccccc3n(CC(=O)Nc3c(C)cc(C)cc3C)c2=O)cc1OC	none (no result: Cycloheximide cs, Shiga inhibitor)
Cc1ccc(-c2nc(CS(=O)(=O)CC(=O)NC(C)CCc3ccccc3)c(C)o2)cc1 (stereo not given)	none (no result: Cycloheximide cs, Shiga inhibitor)
O=C(c1cnsn1)N1CCOc2ccc(C(O)C(c3ccccc3)c3ccccc3)cc2C1 (stereo not given)	none (no result: Sm TGR inh, Cycloheximide cs, Shiga inhibitor)
CC(C)=CCC[C@@](C)(O)[C@H]1CC=C(C)CC1	none (no result: Sm TGR inh, Cycloheximide cs, Shiga inhibitor)
CC(=O)c1cccc(NC(=O)N2CCCC2C(=O)Nc2ccc3c(c2)OCO3)c1 (stereo not given)	FMDV inh inconclusive (no result: Sm TGR inh)
CC(C)(O)/C=C1/Oc2ccccc2C1N1CCCCC1 (stereo not given)	Sm TGR inh 35µM
COc1ccc(-c2ccc(CCC(=O)O)n2CC(C)C)cc1	Sm TGR inh 10µM
Cc1c(C(=O)NCC2CCCO2)oc2c(Cl)cccc12 (stereo not given)	none (no result: Cycloheximide cs, Shiga inhibitor)
c1ccc2c(COn3nnc4ccccc43)cccc2c1	Cycloheximide cs 54, Shiga inhibitor 87
Cc1ccc(SCC(=O)Nc2cc([N+](=O)[O-])ccc2O)cc1	Cycloheximide cs 27.9, Shiga inhibitor 54.9
COC(=O)Cc1c(C)c2ccc3c(c2oc1=O)CN(Cc1ccccc1Cl)CO3	FMDV inh inconclusive (no result: Cycloheximide cs, Shiga inhibitor)
CCOC(=O)N1C(=O)[C@](CC)(c2ccccc2)N1C(=O)OCC	Sm TGR inh 2.8µM, Cycloheximide cs 19
Cc1cc(CNC(=O)COc2ccccc2)c2ccccc2n1	Cycloheximide cs 17
O=C1NN=C(CSc2n[nH]c(=S)s2)CS1	Sm TGR inh 40µM
N#C/C(=N\Nc1cccc(F)c1)C(=O)C1CC1	none
CCOc1cc(NC(=S)NCC2CCCO2)c(OCC)cc1NC(=O)c1cccc(C)c1 (stereo not given)	FMDV inh 3.2µM
CC(=O)c1cccc(NC(=S)NC(=O)c2ccc(C)cc2Cl)c1	Sm TGR inh inconclusive, Cycloheximide cs 37.8, Shiga inhibitor 90.4
Cc1ccc2nc(/C(C#N)=C\c3cc(O)ccc3[N+](=O)[O-])[nH]c2c1	Cycloheximide cs 36
Cc1oc(-c2ccc(C(=O)NCc3ccccc3)cc2)nc1CN1CCc2ccccc21	FMDV inh inconclusive (no result: Cycloheximide cs, Shiga inhibitor)
Cc1cc(-c2ccc(Cl)cc2)n2nc(N)nc2n1	none
CCN(CC)C(=O)CSc1nc2ccc(NC(=O)CSc3nnc(COc4ccccc4C)n3C)cc2s1	FMDV inh 22µM
COc1cc(/C=C/C(=O)c2c(O)n(CCc3ccccc3)c(=O)[nH]c2=O)ccc1O	Sm TGR inh inconclusive
Cc1cc(NC(=O)c2cccnc2)cc(-c2nc3cc(Cl)ccc3o2)c1O	none (no result: Cycloheximide cs, Shiga inhibitor)
CCOC(=O)N/N=C/c1c[nH]c2ccccc12	Sm TGR inh inconclusive
O=C(Nc1ccc(F)cc1)c1cnccn1	none (no result: Sm TGR inh, Cycloheximide cs, Shiga inhibitor)
COC(=O)c1sc2ccccc2c1C(=O)OC	none
O=C(/C=C\Nc1ccccn1)c1ccc(Cl)cc1	Cycloheximide cs 32.5, Shiga inhibitor 75.3 (no result: FMDV inh)
